D1 ag – activates the human D1 dopamine receptor | activation, % at 2 µM | HEK293 T-REx D1 cells, calcium flux, agonist mode | AID 504660 | 360,000 tested, 1% active | P21728; also: 0% is about no effect
Target sequence (P21728 whole entry, looked up): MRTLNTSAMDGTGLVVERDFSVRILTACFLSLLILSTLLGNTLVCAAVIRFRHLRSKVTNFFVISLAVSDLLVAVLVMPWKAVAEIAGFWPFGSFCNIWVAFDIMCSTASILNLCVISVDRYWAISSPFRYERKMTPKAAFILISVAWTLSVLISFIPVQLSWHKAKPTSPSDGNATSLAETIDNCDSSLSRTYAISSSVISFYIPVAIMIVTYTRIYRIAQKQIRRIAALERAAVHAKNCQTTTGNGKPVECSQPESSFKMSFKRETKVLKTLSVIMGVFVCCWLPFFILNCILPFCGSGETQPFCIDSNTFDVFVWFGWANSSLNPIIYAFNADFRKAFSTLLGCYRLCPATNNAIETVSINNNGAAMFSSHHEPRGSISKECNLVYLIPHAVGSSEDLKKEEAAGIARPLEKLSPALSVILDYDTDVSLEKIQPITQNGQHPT
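Inducible HEK293 T-REx D1 cells, force-coupled to calcium signalling, were plated at 4000 cells/well with tetracycline and held overnight at 30 C. After no-wash calcium dye loading, compound-evoked calcium rise over 180 s flagged agonists.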
D1 antag – human D1 dopamine receptor antagonism; HEK293 TREx D1 cells, calcium flux, dopamine EC80; hits give low values; activity change, negative = inhibition, % at 10 µM; 360,000 tested, 3.2% active; in the data active = activity change below about -30%; also: % is scaled to controls: 0 for no effect and ±100 for the full control effect
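Antagonism measured as reduced calcium response to an EC80 dopamine addition following 180 s compound pre-read; cells were inducible HEK293 Trex D1 plated overnight at 30 C, read kinetically at 1 cycle/sec.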
D1 potentiator – human D1 dopamine receptor positive modulation; 360,000 tested, 0.036% active; HEK293 TREx D1 cells, calcium flux, dopamine EC20 potentiation; P21728; potentiation, % at 10 µM; in the data active = potentiation above about 30%; also: 0% is about no effect
Epigenetic reg – epigenetic control regulation, reporter derepression; murine LDR cells, GFP reporter derepression, 30 h; Potency, µM (doses to about 53.9 µM), inactives show at the top dose GFP activation, actives largely listed as activators; 280,000 tested, 0.2% active; AID 1865; active = well fitted activation curve with a large enough effect; inconclusive = small, poorly fitted or top-dose-only effect; also: potency is read from the fitted curve at half-maximal effect; % of control where 0% means no effect; nearly all actives have a fitted effect of over 60% in size
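Readout is the number of GFP-expressing murine LDR cells, counted by cytometry following washing. Cells were treated with compound for 30 h at 37 C; the stably integrated CMV-GFP locus is normally silent.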
TRHR agonist – TRH receptor (human) agonism. TRHR cells, calcium flux fluo-8, FDSS agonist mode. activation, % at 2 µM. P34981. 360,000 tested, 0.18% active; also: 0% is about no effect
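Fluo-8-loaded TRHR cells; 10 s baseline, compound added, kinetic Ca2+ fluorescence read 1/s, agonist mode.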
TRHR enhancer – allosteric enhancers of human TRH receptor. enhancement, % at 2 µM. P34981. 360,000 tested, 0.66% active. TRHR cells, fluo-8 calcium fluorescence, EC20 TRH enhancement; in the data active = enhancement above about 30%; also: 0% is about no effect
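Enhancer read-out: after compound pinning and an initial kinetic agonist-mode read, an EC20 of TRH (10 nM final) was injected and fluo-8 calcium signal (Ex 480/Em 530) followed at 1 s/cycle for 100 cycles in TRHR-expressing cells.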
The depositor's hits bear a star; ? = inconclusive; . = no result given; ! = not confirmed by another sample; [ ] = dose if it differs, or a comment. An excerpt weighted towards active compounds, which were near 4.6% of everything screened. Rule as the data show it, unless noted: active = activation above about 30%; inactive = the rest.

SMILES	D1 ag	D1 antag	D1 potentiator	Epigenetic reg	TRHR agonist	TRHR enhancer
Cc1ccc(S(=O)(=O)NCCN2CCN(S(=O)(=O)c3ccccc3Cl)CC2)cc1	6.9	-53.1*	-6.8	.	0.0	-6.3
Cc1ccc2cc(COC(=O)c3cccc([N+](=O)[O-])c3)c(=O)[nH]c2c1	1.3	-33.7*	-7.2	-0.5%	0.1	-9.1
N#Cc1nc(Nc2cccc(F)c2)nc(NC2CCCC2)n1	13.9	-34.0*	-6.0	.	0.3	-0.4
CN(C)C(=O)c1ccc(NC(=O)c2cccc(S(=O)(=O)N3CCCCCC3)c2)cc1	3.3	-5.1	-3.0	.	0.1	3.5
COc1ccc(N=Cc2c(O)n(-c3cccc(C)n3)c(=O)c3ccccc23)c(OC)c1	9.2	-20.2	11.3	12.6µM*	8.5	2.3
COc1cc(C(=O)NCC(c2ccco2)S(=O)(=O)c2cccs2)cc(OC)c1OC (centres undefined)	3.0	.	0.9	5.4%	0.1	0.7
CCOc1cc2[nH]c(=O)n(CCC(=O)N3CCN(c4cccc(Cl)c4)CC3)c(=O)c2cc1OCC	-0.4	0.9	-2.1	0.0%	0.0	-7.9
Cc1ccc(NC(=O)c2ccc(CN3C(=O)CCn4nc(C)cc43)cc2)c(Cl)c1	0.5	-33.6*	-2.6	-1.7%	-0.2	-1.7
CCC(Cn1nnc2ccccc2c1=O)NC(=O)Nc1cccc(C)c1C (centres undefined)	-0.9	-9.0	-3.3	-0.3%	0.3	-16.2
Cc1ccccc1NC(=O)c1c(C)oc2ccc(O)c(CN3CCC(C)CC3)c12	3.8	13.1	-0.6	-1.0%	-0.5	9.9
CO[C@@H]1[C@@H]2OP(=O)(O)OC[C@H]2O[C@H]1n1c(Sc2ccc(Cl)cc2)nc2c(N)ncnc21	.	.	.	0.2%	.	.
Clc1ccc2c(N3CCOCC3)ccnc2c1	2.9	-3.1	-2.2	.	0.5	-1.1
Cc1ccc(C(=O)c2oc3ccccc3c2NC(=O)c2cc(-c3ccc(Cl)cc3)on2)cc1	1.6	-3.7	1.0	-3.2%	0.4	-2.1
COc1cc(Cl)cc(/C=C/c2ccc3ccccc3n2)c1OC(C)=O	3.3	-1.4	-1.4	-4.3%	-1.1	5.3
Cc1cc2nc(-c3ccc(OCc4ccc(F)cc4)cc3)cc(C(F)(F)F)n2n1	-0.4	-10.3	-4.0	0.0%	1.2	-1.9
C=CCNC(=S)NNC(=O)c1ccccc1	5.6	11.3	-2.5	0.0%	0.2	39.3*
COc1cc(/C=C2/SC(=S)N(Cc3ccccc3)C2=O)ccc1O	102.3*	6.5	7.8	.	39.4*	6.8
COc1ccc(CN2CCC(CO)(Cc3cccc(C(F)(F)F)c3)CC2)cc1Cn1cccn1	33.7*	-21.3	-5.7	0.0%	0.5	-1.3
COc1ccc([C@@H]2CNC(=O)C2)cc1OC1CCCC1	.	.	.	1.4%	.	.
O=C(CNC(=S)N(Cc1ccccc1F)C1CCCCC1)NCC1CCCO1 (centres undefined)	2.9	-45.5*	-1.3	3.2%	0.0	2.9
COCCCNC(=O)c1ccc(-n2nc(C(F)(F)F)cc2-c2cccs2)cc1	10.6	-1.6	-6.6	-1.5%	-0.7	-0.1
Cc1cccc(CNc2ccnc(-c3ccc(N(C)C)cc3)n2)c1	.	.	.	0.5%	.	.
Cc1ccc(OCCn2cc(C=O)c3ccccc32)cc1	6.9	-33.8*	-3.5	.	0.3	0.0
NS(=O)(=O)c1cccc(NC(=O)CCSc2ccccc2Cl)c1	1.2	-10.5	-0.1	-1.3%	0.4	-0.8
Cn1c(=O)n(-c2ccc(Br)cc2F)c(=O)c2sc3ccccc3c21	4.5	-17.1	1.1	-0.2%	1.4	-2.4
SMILES	D1 ag	D1 antag	D1 potentiator	Epigenetic reg	TRHR agonist	TRHR enhancer
CSc1ccc(CNCc2ccc3c(c2)OCO3)cc1	36.0*	-4.2	-3.8	.	-0.7	1.6
CCCCNC(=O)CCn1c(=O)c2cccn2c2cccnc21	0.0	5.9	-3.0	8.0%	-0.1	-4.0
CCC(=O)N1CC2(CC(c3cccc(NC(=O)COc4ccc(Cl)cc4)c3)=NO2)C[C@@H]1C(N)=O (some centres undefined)	3.1	-53.1*	6.0	-1.6%	-0.1	0.0
CCOC(=O)N1CCC(NC(=O)c2ccc3c(c2)N(Cc2cc(C)ccc2C)C(=O)c2ccccc2S3=O)CC1 (centres undefined)	2.6	-0.8	-2.2	2.2%	0.4	0.1
O=C(Nc1ccc(F)cc1F)c1ccc2c(c1)CCN2S(=O)(=O)c1ccc(Cl)cc1	3.0	-0.2	2.9	-3.0%	3.2	20.4
O=C(COc1nsnc1N1CCOCC1)N/N=C/c1ccccc1O	11.1	-3.1	-5.0	-0.1%	1.6	31.9*
Cc1cc(=O)[nH]c(N2CCCNCC2)n1	6.5	11.9	-0.8	.	0.2	4.8
COc1ccc(C)cc1S(=O)(=O)Nc1ccc(-n2c(C)nc3ccccc3c2=O)cc1	3.5	-11.3	-2.9	.	0.0	-2.9
COc1cccc(CNC(=O)COC(=O)/C(C#N)=C/c2ccc(N(C)C)cc2)c1	74.3*	-16.7	.	.	12.9	1.3
COc1ccccc1C(=O)Nc1ccc(S(=O)(=O)Nc2nccs2)cc1	4.3	-30.9*	.	.	0.6	0.9
CC1=C(C#N)C(NC(=O)c2cccc(Cl)c2)(C(F)(F)F)C(=O)N1 (centres undefined)	-0.4	-30.6*!	-0.1	-1.1%	-0.1	-6.1
N#Cc1c(NC(=S)NC(=O)c2ccccc2)sc2c1CCCC2	2.0	17.7	0.6	0.0%	0.2	-2.2
CN(C)CCCNCCCNC(=O)/C=N/O	0.6	-38.3*	-7.8	1.7%	0.6	-5.0
Cc1ccc(NC(=O)COC(=O)c2ccc(CN3CCCC3=O)cc2)c(Cl)c1	13.2	-44.5*	.	.	-0.1	-2.1
Cc1ccc(-c2cc(-c3coc4ccc(Cl)cc4c3=O)c3c(n2)-c2ccccc2OC3)cc1	-0.6	-2.1	-3.2	0.0%	-0.6	10.3
CCOCCCNC(=O)C1CCN(c2nc3ccc(C)cc3[nH]2)CC1	0.2	-45.7*	4.5	-2.8%	-0.2	4.2
COc1ccc(-c2nnc(SCC(=O)Nc3ccc(C(C)=O)cc3)nc2-c2ccc(OC)cc2)cc1	2.5	-70.1*	-8.8	1.1%	-0.3	1.5
CC(C)(C)OC(=O)CC(=O)NNC(=O)c1nc2ccccc2[nH]1	0.4	-16.0	3.4	.	-0.6	4.0
CNCCC(Oc1ccc(C(F)(F)F)cc1)c1ccccc1 (centres undefined)	62.4*	.	.	1.0%	3.0	4.6
COC(=O)CN=C1OC(=O)N2C(=O)C3=C4C(C[C@H]5C(=O)N(c6ccccc6)C(=O)[C@H]5[C@H]4[C@@]12Cc1ccccc1)[C@H]1C(=O)N(c2ccccc2)C(=O)[C@H]1[C@H]3C (some centres undefined)	.	.	.	-1.2%	.	.
S=c1[nH]nc(Nc2cccc3ccccc23)s1	1.7	-32.6*	3.1	0.0%	-1.9	-2.1
COc1cccc(-c2ccnc3c(-c4ccc(F)cc4)c(C)nn23)c1	-0.2	-10.8	-5.2	10.5%	1.3	1.9
COC(=O)CN(c1cc(C(F)(F)F)ccc1Cl)S(C)(=O)=O	3.7	-39.1*	-5.7	0.0%	-0.5	-3.8
O=C(NCCN1CCCCC1)c1ccco1	3.6	6.1	-2.1	0.0%	0.6	-1.9

Bioassay records from PubChem.
